Laboratory results as given in PMC12431657, “Discovery and mechanistic insights of dibenzoylmethane as a broad spectrum inhibitor of coronavirus” (PLOS Pathogens, 2025).
Where a name gives a salt, the structure may show the parent alone. Read-outs that look alike come from different tables or passages of the source. The campaign covered roughly 3,300 compounds. About 95 (3%) showed an effect of 50% or more. The list comes from a sample in which strong results are over-represented; it also holds similar structures and randomly drawn compounds.

Tested on: HCoV-229E
Set-up: species or system Huh-7; HTS, protection from HCoV-229E induced cell death, luminescent cell viability (CellCounting-Lite 2.0), inhibition rate
Settings: 24 h post infection, 1 h compound pre-incubation, 10 µM, inhibitor

O=C(O)[C@H](O)[C@@H](O)C(=O)O [L-Tartaric acid]
229E Inhibition rate (229E Inhibition rate, 24 h): 17.2%

CCOC(=O)CC(C)O (stereo not shown) [Ethyl 3-hydroxybutyrate]
229E Inhibition rate: 11.8%

CN1c2ccccc2C(=O)N2CCc3c([nH]c4ccccc34)C21 (racemic) [(±)-Evodiamine]
229E Inhibition rate: 18.7%

CCCCC/C=C/C=C/C(=O)NCC(C)C [Pellitorine]
229E Inhibition rate: 14.2%

O=C(O)c1ccncc1 [Isonicotinic acid]
229E Inhibition rate: 55%

O=C(O)c1ccc(C(=O)O)cc1 [Terephthalic acid]
229E Inhibition rate: 10.1%

O=C(O)c1ccccc1 [Benzoic acid]
229E Inhibition rate: 11.6%

O=C(O)c1c(O)cccc1O [2,6-Dihydroxybenzoic acid]
229E Inhibition rate: 10.3%

C=C(CO)C(=O)O[C@H]1CC(=C)[C@@H]2C[C@H](O)C(=C)[C@@H]2[C@H]2OC(=O)C(=C)[C@@H]21 [Cynaropicrin]
229E Inhibition rate: 8.5%

Cc1ccccc1C(=O)NCC(=O)O [2-(2-Methylbenzamido)acetic acid]
229E Inhibition rate: 54.8%

Cc1ccccc1C(=O)O [o-Toluic acid]
229E Inhibition rate: 0%

O=C(O)CNC(=O)c1ccccc1 [Hippuric acid]
229E Inhibition rate: 8.9%

CCOC(=O)/C=C/c1ccc(O)cc1 [p-Coumaric Acid Ethyl Ester]
229E Inhibition rate: 23%

O=C1Cc2ccccc2N1 [Oxindole]
229E Inhibition rate: 15.9%

O=C1C=CC[C@@H]2[C@H]3CCCN4CCC[C@@H](CN12)[C@@H]34 [Sophocarpine (monohydrate)]
229E Inhibition rate (229E Inhibition rate, 24 h): 23.9%

COc1ccc(C2COc3cc(O)ccc3C2)c(O)c1OC (stereo not shown) [Isomucronulatol]
229E Inhibition rate: 9.8%

COc1ccc(C(=O)O)cc1 [p-Anisic acid]
229E Inhibition rate: 5.8%

Oc1cc(O)c2c(c1)O[C@H](c1cc(O)c(O)c(O)c1)[C@H](O)C2 [(-)-Epigallocatechin]
229E Inhibition rate: 10.4%

Oc1cc(O)c2c(c1)O[C@H](c1cc(O)c(O)c(O)c1)[C@@H](O)C2 [(+)-Gallocatechin]
229E Inhibition rate: 54.1%

Oc1cc(O)c2c(c1)O[C@@H](c1cc(O)c(O)c(O)c1)[C@H](O)C2 [(-)-Gallocatechin]
229E Inhibition rate: 16.1%

O=C(O)CC(O)(CC(=O)O)C(=O)O [Sodium citrate (dihydrate)]
229E Inhibition rate (229E Inhibition rate, 24 h): 0%

CC(C)C1=Cc2ccc3c(c2C(=O)C1=O)CCCC3(C)C [Miltirone]
229E Inhibition rate: 4.2%

O=C(O)Cc1cccc(O)c1 [3-Hydroxyphenylacetic acid]
229E Inhibition rate: 11%

C=C1C[C@@]2(O)O[C@@]3(C[C@H]2C(C)C)[C@@H](C)CC[C@@H]13 [Curcumol]
229E Inhibition rate: 11.7%

C=C1C[C@]2(O)O[C@@]3(CC2=C(C)C)[C@@H](C)CC[C@@H]13 [Isocurcumenol]
229E Inhibition rate: 10.7%

CC1=C[C@]2(O)O[C@@]3(CC2=C(C)C)[C@@H](C)CC[C@@H]13 [Curcumenol]
229E Inhibition rate: 64.3%

O=C1CCCCC1=O [1,2-Cyclohexanedione]
229E Inhibition rate: 20.8%

C=C(C)C1CC=C(C)C(O)C1 (mixture of isomers) [Carveol]
229E Inhibition rate: 14.5%

C[C@H]1CC[C@@H]2N(C1)C[C@H]1[C@@H]3C[C@H]4[C@@H](CC(=O)[C@H]5C[C@@H](O[C@@H]6O[C@H](CO)[C@@H](O)[C@H](O)[C@H]6O)CC[C@@]54C)[C@@H]3CC[C@@H]1[C@]2(C)O [Edpetiline]
229E Inhibition rate: 11.7%

COC(=O)c1ccccc1O[C@@H]1O[C@H](CO[C@@H]2OC[C@@H](O)[C@H](O)[C@H]2O)[C@@H](O)[C@H](O)[C@H]1O [Gaultherin]
229E Inhibition rate: 45.9%

COc1ccc(C(C)=O)c(O[C@@H]2O[C@H](CO[C@@H]3OC[C@H](O)[C@H](O)[C@H]3O)[C@@H](O)[C@H](O)[C@H]2O)c1 [Apiopaeonoside]
229E Inhibition rate: 0%

O[C@@H]1[C@@H](O)[C@H](OC/C=C/c2ccccc2)O[C@H](CO[C@@H]2OC[C@H](O)[C@H](O)[C@H]2O)[C@H]1O [Rosavin]
229E Inhibition rate: 56.6%

O=C1NCN(c2ccccc2)C12CCN(CCCOc1ccc(F)cc1)CC2 [Spiramide]
229E Inhibition rate: 51.4%

O=C(O)c1cc(O)c2c(c1)C(=O)c1cccc(O)c1C2=O [Rhein]
229E Inhibition rate: 55.2%

Cc1cc(O)c2c(c1)C(=O)c1cccc(O)c1C2=O [Chrysophanol]
229E Inhibition rate: 29.5%

O=C1c2cccc(O)c2C(=O)c2c(O)cccc21 [Danthron]
229E Inhibition rate: 0%

C=C1C=CC(C(C)C)CC1 (stereo not drawn) [β-Phellandrene]
229E Inhibition rate: 51.8%

CC(C)=CC[C@]12Oc3cc(O)c([C@H]4C=C(C)C[C@H](c5ccc(O)cc5O)[C@H]4C(=O)c4ccc(O)cc4O)c(O)c3C(=O)[C@@]1(O)Oc1cc(O)ccc12 [Sanggenon C]
229E Inhibition rate: 43.3%

COC(=O)[C@H]1[C@H]2C[C@H]3c4[nH]c5ccccc5c4CCN3C[C@H]2CC[C@@H]1O [Rauwolscine (hydrochloride)]
229E Inhibition rate: 43.9%

COC(=O)[C@@H]1[C@H]2C[C@H]3c4[nH]c5ccccc5c4CCN3C[C@@H]2CC[C@@H]1O [Yohimbine]
229E Inhibition rate (229E Inhibition rate, 24 h): 50.5%

COC(=O)C1=CO[C@@H](C)[C@H]2CN3CCc4c([nH]c5ccccc45)[C@@H]3C[C@H]12 [Ajmalicine]
229E Inhibition rate: 55.3%

COC(=O)C1=CO[C@@H](C)[C@@H]2CN3CC[C@@]4(C(=O)Nc5ccccc54)[C@@H]3C[C@H]12 [Isopteropodine]
229E Inhibition rate: 13.3%

COC(=O)[C@@H]1[C@H]2C[C@H]3c4[nH]c5ccccc5c4CCN3C[C@@H]2CC[C@@H]1O [Yohimbine (Hydrochloride)]
229E Inhibition rate (229E Inhibition rate, 24 h): 36%

COC(=O)C1=CO[C@@H](C)[C@H]2CN3CC[C@]4(C(=O)Nc5ccccc54)[C@@H]3C[C@H]12 [Mitraphylline]
229E Inhibition rate: 5.5%

Cn1cnc2c(ncn2[C@@H]2O[C@H](CO)[C@@H](O)[C@H]2O)c1=N [1-Methyladenosine]
229E Inhibition rate: 12.1%

N[C@@H](Cc1c[nH]c2ccc(O)cc12)C(=O)O [5-Hydroxytryptophan]
229E Inhibition rate (229E Inhibition rate, 24 h): 13.7%
